These results are taken from PMC5540273 (PLoS ONE, 2017).

Conditions in all cases: concentration: 1 μM, replicates: in singlicate; n = 1
The test system of experiment [1] is MAP4K2.
Experiment [2] deals with MAP4K3.
In experiment [3] the test system is MAP4K4.
The subject of experiment [4] is MAP4K5.
Experiment [5] has as its system MAPKAPK2.
Experiment [6] deals with MAPKAPK5.
Experiment [7] has as its system MARK1.
Experiment [8] deals with MARK2.
For experiment [9], the system named is MARK3.
Experiment [10] deals with MARK4.
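Note: KINOMEscan kinase panel screen.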

In the case of `O=C(Nc1n[nH]c2nc(-c3cccs3)c(Br)cc12)C1CC1` [SB-735297], the “%Inh” value is given as 0% in experiment [1]; 0% in experiment [2]; 0% in experiment [3]; 0% in experiment [4]; 0% in experiment [5]; 10% in experiment [6]. For the same molecule, the “%Inh” value amounted to 1% in [7], 0% in experiment [8], 20% in experiment [9] and 6% in [10].

For `CSc1ccc(-c2nc3n(c2-c2ccncc2)CCC3)cc1` [SKF-105561], the “%Inh” value in [1] was found to be 0%; in [2], 0%; in experiment [3], 1%; in experiment [4] it was 0%; in experiment [5], 10%; in experiment [6] it was 22%. In addition, the “%Inh” value in experiment [7] was found to be 0%; in experiment [8], 16%; in experiment [9] it was 0%; in experiment [10], 0%.

Consider `COc1ccc(CSc2nnc(-c3ccc4nccn4c3)o2)cc1C(F)(F)F`, for which the “%Inh” value came out at 37% in [1]; 16% in experiment [2]; 7% in [3]; 3% in experiment [4]; 33% in experiment [5]; 27% in experiment [6]. The “%Inh” value in experiment [7] is 10%; in experiment [8], 44%; in experiment [9], 0%; in [10], 6%.

As for `CCCCc1nn2ncccc2c1-c1ccnc(NC2CC2)n1` [GW684374], the “%Inh” value in experiment [1], in experiment [2], in experiment [3], in experiment [4], in experiment [5] and in experiment [6] was 0% throughout. In addition, the “%Inh” value in [7], in [8], in experiment [9] and in experiment [10] was 0% throughout.

Turning to `COc1ccc(CSc2nnc(-c3ccc4ncsc4c3)o2)cc1C(F)(F)F`, the “%Inh” value in experiment [1], in experiment [2], in experiment [3], in [4], in [5] and in experiment [6] was 0% throughout. The “%Inh” value in experiment [7] turned out to be 0%; in [8] it was 24%; in [9] it was 0%; in experiment [10] it was 2%.

For the molecule `COC(=O)C(Cc1ccccc1)NC(=O)NC1CCN(c2ccnc(Nc3ccc(F)cc3)n2)C1` (stereo not shown) [GSK1379714], the “%Inh” value is 0% in experiment [1]; 0% in experiment [2]; 9% in experiment [3]; 3% in experiment [4]; 21% in experiment [5]; 0% in experiment [6]. Also, the “%Inh” value amounted to 0% in [7], 8% in experiment [8], 0% in experiment [9] and 4% in experiment [10].

Consider `CS(=O)(=O)CCNCc1nc(-c2ccc3ncnc(Nc4ccc(OCc5ccccc5)c(Cl)c4)c3c2)cs1.Cl` [GW582764], for which the “%Inh” value in [1] amounted to 0%; in [2] it was 0%; in experiment [3], 10%; in experiment [4] it was 8%; in experiment [5] it was 21%; in experiment [6], 0%. Further, the “%Inh” value in experiment [7], in [8], in experiment [9] and in experiment [10] was 0% throughout.

For the molecule `Cc1c(Cn2c3ccccc3n3c(=O)cc(N4CCOCC4)nc23)cccc1C(F)(F)F` [GSK2306394], the “%Inh” value in [1] is reported as 2%; in [2] it was 0%; in experiment [3], 11%; in experiment [4], 8%; in [5] it was 0%; in [6], 0%. The “%Inh” value in [7], in experiment [8], in experiment [9] and in experiment [10] was 0% in each case.

On to `COc1ccc2cc(-c3nc(-c4ccccc4C(C)C)[nH]c3-c3ccncc3)ccc2c1` [SB-660566], for which the “%Inh” value in experiment [1] was 0%; in experiment [2] it was 0%; in experiment [3], 31%; in experiment [4] it was 3%; in experiment [5] it was 16%; in experiment [6], 0%. Moreover, the “%Inh” value is 7% in [7], 0% in [8], 0% in [9] and 3% in experiment [10].

In the case of `CS(=O)(=O)Cc1ccc(Nc2nccc(-c3c(-c4cccc(NC(=O)C5CCCCC5)c4)nn4ncccc34)n2)cc1` [GSK350559], the “%Inh” value came to 36% in experiment [1]; 0% in experiment [2]; 0% in [3]; 10% in experiment [4]; 0% in experiment [5]; 39% in experiment [6]. In addition, the “%Inh” value in [7] was 37%; in experiment [8], 0%; in experiment [9] it was 0%; in [10], 5%.

As to `Cc1cnc(N)c(/C=C/c2cncc(C(=O)NCCc3ccc(Cl)cc3Cl)c2)c1.Cl` [GSK190937], the “%Inh” value was 4% in experiment [1]; 0% in experiment [2]; 17% in experiment [3]; 18% in experiment [4]; 0% in experiment [7]; 6% in experiment [8]. The “%Inh” value in [9] and in [10] was 0% throughout.

In the case of `CC(=O)c1cccc(NC(=O)NC2CCN(c3ccnc(Nc4ccc(F)cc4)n3)C2)c1` (stereo not shown) [GSK1379710], the “%Inh” value worked out at 11% in experiment [1]; 8% in [2]; 13% in [3]; 16% in [4]; 16% in [5]; 0% in experiment [6]. For the same molecule, the “%Inh” value in [7] was 0%; in experiment [8] it was 0%; in experiment [9], 16%; in experiment [10] it was 0%.

On to `Cc1c(Cn2c(C)c(C)n3c(=O)cc(N4CCOCC4)nc23)cccc1C(F)(F)F` [GSK2328680], for which the “%Inh” value is on record as 0% in [1]; 0% in experiment [2]; 0% in experiment [3]; 0% in [4]; 16% in [5]; 0% in experiment [6]. Besides, the “%Inh” value in [7] came out at 0%; in [8], 0%; in [9], 19%; in experiment [10], 0%.

As to `CC(C)c1cc(-c2ccc3c(N)n[nH]c3c2)nc(N)n1` [GSK2250882], the “%Inh” value in experiment [1] turned out to be 0%; in [2], 0%; in experiment [3], 1%; in [4], 0%; in [5], 23%; in experiment [6] it was 0%. The “%Inh” value turned out to be 0% in [7], 9% in [8], 0% in experiment [9] and 0% in experiment [10].

Consider `COc1ccc(-c2coc3ccc(-c4nnc(C)o4)cc23)cc1`, for which the “%Inh” value in experiment [1], in [2], in experiment [3], in experiment [4], in experiment [5] and in [6] was 0% throughout. The “%Inh” value in experiment [7] turned out to be 100%; in experiment [8], 30%; in [9], 0%; in [10], 100%.

Take `COc1ccc(Nc2nccc(-c3ccc(NC(=O)c4cc5cc(F)ccc5[nH]4)cc3)n2)cc1` [GSK1229496]: the “%Inh” value in experiment [1], in [2], in [3], in experiment [4], in [5] and in experiment [6] was 0% each time. Besides, the “%Inh” value in experiment [7], in experiment [8], in experiment [9] and in experiment [10] was 0% throughout.

With `O=c1cc(N2CCOCC2)nc2n(Cc3cccc(Cl)c3Cl)c3ccccc3n12` [GSK2299009], the “%Inh” value stood at 0% in experiment [1]; 0% in [2]; 0% in [3]; 0% in experiment [4]; 32% in experiment [5]; 0% in experiment [6]. Besides, the “%Inh” value was determined as 7% in experiment [7], 0% in [8], 0% in [9] and 23% in experiment [10].

Regarding `Cc1ccc(NC(=O)Nc2ccccc2F)cc1-c1ccc(C(=O)Nc2ccncc2)cc1` [GSK1398477], the “%Inh” value in experiment [1] is reported as 0%; in experiment [2], 21%; in experiment [3], 29%; in experiment [4] it was 27%; in experiment [5], 37%; in experiment [6], 0%. The “%Inh” value is 8% in experiment [7], 5% in [8], 0% in experiment [9] and 19% in [10].
